High-throughput results: PubChem, several laboratories
APP 5'UTR act – activates APP 5'UTR luciferase reporter; SH-SY5Y APP 5'UTR luciferase reporter, luminescence; zero percent = DMSO vehicle wells; activation, % at 2 µM; 190,000 tested, 1% active; AID 1276;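 active = activation above a set limit, based on mean plus 3 SD of controls, cut at about 140% in these data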
ssDAF12 agonist – activators of S. stercoralis DAF-12 nuclear receptor. HEK293 ssDAF-12/GRIP1 lit1-tk-luc reporter, luminescence; % of 3 µM dafachronic acid response. activation, % at 6.8 µM. 370,000 tested, 1% active;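 active = activation above the mean over all tested compounds plus 3 SD, cut at about 0.9% in these data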;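 also: 0% = DMSO-only wells and 100% = 3 µM delta7-dafachronic acid wells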
NF-kB neuron act – NF-kB expression increase, human neuronal cells. NF-kB reporter expression; stronger effect = higher value. fold change at 12.5 µM. 190,000 tested, 1.6% active; in the data active = fold change above about 3.3
hgDAF12 agonist – hgDAF-12 agonism, primary luciferase screen; HEK293 GAL4-hgDAF12 UAS-luciferase reporter, agonist luminescence; normalized to butyrate control; activation, % at 6.8 µM; 370,000 tested, 1.8% active; AID 687014;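 active = activation above a cutoff set at the mean of all screened compounds plus 3 SD, cut at about 10% in these data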;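 also: 0% = DMSO wells and 100% = sodium butyrate wells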
hcDAF-12 act – activates DAF-12 receptor from parasite H. contortus. AID 652067. 370,000 tested, 1.4% active. activation, % at 6.8 µM. HEK293 hcDAF-12 lit1-tk-luc reporter, luminescence; 0% DMSO, 100% Δ7-dafachronic acid;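 active = activation above the mean of all tested compounds plus 3 SD, cut at about 5.5% in these data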;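 also: 100% = response to 3 µM Δ7-dafachronic acid high control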
* hit, by the source's call; x = not tested or not shown. An excerpt weighted towards active compounds, which were near 3.4% of everything screened.

SMILES	APP 5'UTR act	ssDAF12 agonist	NF-kB neuron act	hgDAF12 agonist	hcDAF-12 act
O=C(/C=C/Nc1ccccc1Oc1ccccc1)c1ccco1	0.7	0.2	1.04	5.2	4.6
CC(=O)c1cc(NC(=O)c2ccccc2)c(=O)oc1C	9.3	-0.3	6.09*	-3.4	-0.7
Cc1ccnc(NC(=O)Cn2cc([N+](=O)[O-])cn2)c1	49.0	-0.8	1.23	11.2*	4.4
O=C(NC1CCCCN(Cc2ccc(Cl)cc2)C1=O)c1cccc(C(F)(F)F)c1 (stereo not drawn)	x	-1.6	x	-1.6	-0.1
COc1ccc(-c2nc3c4ccccc4ccn3c2CN2CCOCC2)cc1OC	x	-0.8	x	5.9	0.8
COc1ccc(-c2cc(-c3cc(OC)ccc3O)[nH]n2)cc1	97.7	-0.3	2.78	13.1*	5.0
COC(=O)CSc1nc2cc(C)ccc2cc1C#N	137.8*	1.2*	6.29*	12.2*	4.6
CC(=O)CC[C@H]1CC[C@]2(CCCN(C(=O)c3ccno3)C2)O1	x	-0.9	x	-0.6	-2.2
CCOc1ccc2nc(N3CCOCC3)nc(C)c2c1	130.0	-0.7	3.84*	5.8	3.5
CCn1c(COc2ccc(C)cc2)nnc1SCC(=O)c1ccc(-c2ccccc2)cc1	x	-1.4	x	0.7	-3.6
Cc1cc(N2CCCN(C)CC2)nc2cc(Cl)ccc12	-1.1	1.1*	1.18	1.0	-0.5
CCCCN1CC[C@@H](C)Oc2cc(Br)ccc2S1(=O)=O	x	-1.2	x	-2.4	1.1
O=C(NC1CCCC1)C1(C(=O)C2CC2)CC(c2ccccn2)=NO1 (stereo not drawn)	x	-0.9	x	3.1	-2.2
Cc1cc(N2CCN(Cc3ccc4c(c3)OCO4)CC2)n2nc(C)nc2n1	x	-1.4	x	-1.3	-2.7
CCOc1ccc(C(=O)Nc2nnc(SCC(=O)NCC3CCCO3)s2)cc1 (stereo not drawn)	x	-0.2	x	7.1	6.1*
COCCOC(=O)c1[nH]c2c(c1C)C(=O)CC(c1ccccc1)C2 (stereo not drawn)	-92.0	x	3.83*	x	x
Cc1ccc(-c2cc(=O)c3cc(F)ccc3[nH]2)cc1	6.1	-1.2	1.82	4.2	0.6
C[C@H]1[C@@H](OC(=O)NC2CCCCC2)CC[C@@]23CCCN2C(=O)CCC[C@@H]13	x	-1.6	x	-1.8	-0.4
COC(=O)c1ccc(NC(=S)NC2c3ccccc3CC2O)cc1 (stereo not drawn)	3.9	-1.3	4.04*	0.6	-0.2
Nn1c(SCC(=O)N2CCOCC2)nnc1-c1n[nH]c2c1CCC2	x	-0.8	x	5.5	-0.3
NS(=O)(=O)c1ccc(N/C=C/C(=O)c2ccc(Br)cc2)cc1	49.5	0.2	1.43	9.2	3.5
COC(=O)c1cc(-c2cccc(OCc3ccccc3)c2)c(=O)n2c1CCC2	x	-1.1	x	-0.3	-2.2
O=c1cc(-c2cccc(Br)c2)oc2cccc(O)c12	x	-0.1	x	-0.1	5.8*
Cc1cccc(C)c1NC(=O)C(c1cccc([N+](=O)[O-])c1)N(C)C(=O)c1ccccn1 (stereo not drawn)	20.1	1.0*	1.01	-1.8	-0.6
c1ccc(Oc2ccc(-c3ccn[nH]3)cc2)cc1	x	0.7	x	8.2	2.7
SMILES	APP 5'UTR act	ssDAF12 agonist	NF-kB neuron act	hgDAF12 agonist	hcDAF-12 act
CCN=c1scc(C)n1/N=C/c1ccsc1	97.4	0.6	3.65*	9.7	1.1
CN1C(=O)C[C@@](C#N)(C(=O)Nc2nc3ccc(F)cc3s2)[C@H]1c1ccccc1	x	-1.3	x	-3.7	-1.7
O=C(Nc1ccc(Oc2ccccc2)cc1)C1CCN(c2nnc(-n3cccc3)s2)CC1	x	-1.5	x	4.0	-1.6
COc1ccc(CNS(=O)(=O)/C=C/c2ccc(F)cc2CNC(=O)OC(C)(C)C)cc1	x	-1.8	x	-2.9	-1.6
COC(=O)[C@]1(C)CN(C(=O)OC(C)(C)C)C2=C1C(=O)C[C@](C)(C(=O)OC(C)(C)C)C2	x	-0.4	x	-2.1	-0.3
COc1ccc2c(c1)CCCN2C(=O)C1CCCN(S(=O)(=O)c2cccc3ccccc23)C1 (stereo not drawn)	x	-2.0	x	-5.1	-4.8
COc1cc(/C=C/c2ccc3cccc(O)c3n2)cc(Br)c1OC	x	-0.2	x	11.5*	0.5
O=Cc1ccc(OCc2cccc(C(F)(F)F)c2)cc1O	5.5	-0.1	1.25	3.4	-1.3
Cc1nc2ccc(NC(=O)c3ccccc3)cc2s1	82.2	-0.7	2.61	11.2*	2.1
O=C(Nc1cccc(NC(=O)c2ccc(Cl)cc2)n1)c1ccc(Cl)cc1	x	-1.3	x	1.4	0.4
CCOc1ccc(C(=O)CSc2nnc3ccccn23)cc1	131.3	0.5	4.09*	4.3	1.9
